CCT chaperon mod = High-Throughput Screening for Modulators of Cytosolic Chaperonin Activity; actives 0.3% (n = 360,000); purified chaperonin ATPase assay, HTRF ADP detection, 30 min; AID 651819, 2012; activity change, % (test concentration not listed), hits read low; in the data active means activity change below about -30%
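Nucleotide hydrolysis assay: TRiC at 20–40 nM final (set by batch activity) with 10 uM ATP, 30 min at 37 °C, in presence of 76 uM compound. Detection by competitive ADP HTRF, 30 min ambient.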
Six1-Eya2 blk = qHTS Assay for Inhibitors of the Six1/Eya2 Interaction; Homeobox protein SIX1 (Homo sapiens) + Protein phosphatase EYA2 (Homo sapiens), …; AlphaScreen GST-Six1/His-Eya2 binding, biochemical; stronger effect = lower value; activity change, % (no concentration beside the values); actives 0.56% (n = 360,000)
Target sequence (O00167 whole entry, looked up): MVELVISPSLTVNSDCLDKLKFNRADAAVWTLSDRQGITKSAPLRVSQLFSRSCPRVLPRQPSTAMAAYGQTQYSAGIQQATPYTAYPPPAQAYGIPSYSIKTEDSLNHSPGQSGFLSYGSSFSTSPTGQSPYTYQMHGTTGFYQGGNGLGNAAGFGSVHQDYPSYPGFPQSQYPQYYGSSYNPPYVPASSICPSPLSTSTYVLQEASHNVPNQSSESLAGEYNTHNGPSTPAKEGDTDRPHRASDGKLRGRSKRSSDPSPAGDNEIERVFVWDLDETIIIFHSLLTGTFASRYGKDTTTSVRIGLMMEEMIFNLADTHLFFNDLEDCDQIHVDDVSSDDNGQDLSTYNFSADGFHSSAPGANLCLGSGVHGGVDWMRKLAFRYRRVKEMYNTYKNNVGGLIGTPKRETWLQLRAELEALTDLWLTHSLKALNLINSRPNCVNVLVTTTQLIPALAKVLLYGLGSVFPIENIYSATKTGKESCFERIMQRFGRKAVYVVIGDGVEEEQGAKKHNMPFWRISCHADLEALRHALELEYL
Target sequence (Q15475 whole entry, looked up): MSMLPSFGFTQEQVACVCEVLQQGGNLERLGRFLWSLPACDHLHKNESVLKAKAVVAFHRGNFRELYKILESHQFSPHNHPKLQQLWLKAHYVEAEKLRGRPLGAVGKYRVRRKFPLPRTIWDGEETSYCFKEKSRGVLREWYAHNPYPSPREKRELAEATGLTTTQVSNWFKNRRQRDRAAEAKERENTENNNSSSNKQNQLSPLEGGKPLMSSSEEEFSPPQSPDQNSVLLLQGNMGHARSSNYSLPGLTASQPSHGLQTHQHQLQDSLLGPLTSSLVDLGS
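Six1/Eya2 binding was read as AlphaScreen signal after compounds were pinned into GST-Six1 plus His-tagged Eya2 (5X stock 250/500 nM) in pH 8.0 Tris/NaCl/TCEP buffer, beads added, then incubated 1 h, 37 C, dark.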
Akt phos inh = HTS Assay for Inhibitors of Akt Phophorylation: Primary Screen; Neuro2A IGF-stimulated pAkt S473 HTRF, 20 min; stronger effect = lower value; activity change, % for hits at 50 µM; actives 0.32% (n = 360,000); AID 651550, 2012; in the data active means activity change below about -80%; inconclusive means mostly about -51% to -80%
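Neuro2A cells (4,500/well, DMEM with 0.5% FBS) were treated with compound at a single 50 µM final concentration, stimulated with 6 nM IGF for 20 min at 37 °C, and lysed. Phospho-Akt Ser473 was read by HTRF as 665/615 ratio ×10^4.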
CtBP-E1A blk = qHTS Assay for Inhibitors of the CtBP/E1A Interaction. AlphaScreen GST-E1A/His-CtBP binding, 1536-well; stronger effect = lower value. actives 0.49% (n = 340,000). CtBP / adenovirus E1A interaction (AlphaScreen). activity change, % (test concentration not listed). AID 651724, 2012
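Homogeneous bead-based format: GST-tagged E1A captured on glutathione donor beads, His-tagged CtBP on nickel acceptor beads; compounds precede bead addition by 2 h at 37 °C.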
Starred values were filed as active, the others as inactive; i = inactive; ? = inconclusive; . = no result shown. Sampled rows, rich in hits. Any-hit rate of the full collection: about 1.3%. Unless noted, no stated cut-off is given here; in the data, active means activity change below about -65%; inconclusive means mostly about -30% to -63%; inactive means weaker than that. On the % scale 0 is the no-effect control and ±100 the full control effect.

SMILES	CCT chaperon mod	Six1-Eya2 blk	Akt phos inh	CtBP-E1A blk
CCNS(=O)(=O)c1ccc(CCC(=O)N2CCN(c3ccccc3)CC2)cc1	-7	3	i	.
CC(C)NC(=O)N(C)C[C@@H]1OCc2cnnn2CCCC(=O)N([C@@H](C)CO)C[C@H]1C	-1	8	i	4
Cc1ccc(NC(=S)c2nc3ccccc3[nH]2)cc1	1	-81*	i	-72*
CCOC(=O)c1ccc(NC(=O)CN2CCN(Cc3ccccc3)CC2)cc1	-86*	-10	i	-7
CC(C)(C)c1n[nH]c(=S)n(/N=C/c2cccs2)c1=O	-35*	-16	i	-3
CCOC(=O)c1ccc(N2N=C(C)/C(=C/C=C/c3ccco3)C2=O)cc1	1	-1	i	5
O=C(NCc1ccccn1)Nc1ccccc1F	-3	2	i	2
Cc1cc(C(=O)N/N=C\c2cc(C(C)(C)C)ccc2O)n[nH]1	0	?	i	-68*
CCOC(=O)C1=C(C(=O)OCC)N(CC2CCCCC2)CCC1=O	-2	2	i	7
Cc1cc(F)c(F)c(C(=O)N2CCOCC2)c1Cl	-1	-92*	i	3
CCC(C)NS(=O)(=O)c1ccc(OCC(=O)NCc2ccc3c(c2)OCO3)cc1 (stereo not given)	-2	0	i	2
CCOc1ccc(OCCOC(=O)CN2C(=O)NC3(CCCC3)C2=O)cc1	-1	9	i	13
O=C(CCc1ccccc1O)N/N=C/c1ccc(Sc2cccc3cccnc23)o1	-1	-88*	i	-92*
Cc1c(OCc2ccc(C(=O)O)cc2)ccc2c(-c3ccccc3)cc(=O)oc12	-1	-74*	i	1
CCCn1c(=O)c(C(=O)Nc2ccccc2C(=O)OC)c(O)c2ccccc21	1	16	-104%*	5
COc1cc(/C=N/NC(=O)CCC(=O)NCc2ccccc2)cc(OC)c1OC	1	-12	i	-66*
N#CCCn1cc(/C=C(\C#N)c2nc3ccccc3s2)c(-c2ccc(F)cc2)n1	1	7	-88%*	5
O=C(NN=Cc1c(O)ccc2ccccc12)C1CC1	0	?	i	-69*
CN(C)c1ccc(/C=C2\CCC/C(=C\c3ccccc3)C2=O)cc1	2	-12	i	-10
COC(=O)CCNC(=O)Cn1cnc2sc3c(c2c1=O)CCCC3	2	2	i	3
Cc1nc2ccc(C(=O)N/N=C/c3ccccc3O)cc2[nH]1	0	-80*	i	-88*
Cn1nc(C(=O)OCC(=O)NCc2ccc(Cl)cc2)c2ccccc2c1=O	0	5	i	.
Cc1ccc(O)c(/C=N/NC(=O)CN2CCCC2)c1	0	-65*	i	.
COc1ccc(O)c(/C=N/NC(=S)Nc2cccc(S(=O)(=O)N(C)C)c2)c1	-5	-90*	i	-3
Cc1nnsc1C(=O)N/N=C/c1ccc2ccccc2c1O	1	-87*	i	-71*
SMILES	CCT chaperon mod	Six1-Eya2 blk	Akt phos inh	CtBP-E1A blk
CN(C)C(=O)[C@H]1C[C@H]1[C@@H](O)[C@H](CO)NC(=O)[C@H](COCc1ccccc1)NC(=O)OC(C)(C)C	-3	2	i	1
NC(=S)NN=Cc1cc(-c2cccc(N)c2)ccn1	2	-88*	i	-81*
COc1c(O)cccc1/C=N/NC(=O)Cn1ccnc1C	1	-93*	i	.
COc1ccc(/C=C(/NC(=O)c2ccccc2)C(=O)N2CCCC2)cc1	1	1	i	13
O=C(CN1CCOCC1)N/N=C/c1cccc2ccccc12	-1	1	i	1
CCOC(=O)C1C(=O)CC(C)(O)C(C(=O)OCC)C1c1cccs1 (stereo not given)	0	10	-109%*	7
CC(=O)OC1CC(c2cc(C(C)(C)C)c(O)c(C(C)(C)C)c2)=NO1 (stereo not given)	-5	2	i	1

Screening results: PubChem, National Center for Advancing Translational Sciences (NCATS)
